According to PubChem BioAssay AID504652 (National Center for Advancing Translational Sciences (NCATS), 2011):
Hit rate of the full screen: of about 360,000 compounds, about 11,000 (3.1%) were called active. Many of the other results were omitted from the sample, so actives are more common in it than they were. Unmarked numbers belong to inactive results. Cut-off read from the data, not from the text of the source: active = activity change below about -30%; inactive = the rest.

These compounds were tested against D(1A) dopamine receptor (Homo sapiens) (UniProt P21728) (assay: Antagonist of Human D 1 Dopamine Receptor: qHTS). Conditions: HEK293 TREx D1 cells, calcium flux, dopamine EC80; at 10 µM; hits give low values.
Chain of D(1A) dopamine receptor (Homo sapiens) (P21728 whole entry, looked up): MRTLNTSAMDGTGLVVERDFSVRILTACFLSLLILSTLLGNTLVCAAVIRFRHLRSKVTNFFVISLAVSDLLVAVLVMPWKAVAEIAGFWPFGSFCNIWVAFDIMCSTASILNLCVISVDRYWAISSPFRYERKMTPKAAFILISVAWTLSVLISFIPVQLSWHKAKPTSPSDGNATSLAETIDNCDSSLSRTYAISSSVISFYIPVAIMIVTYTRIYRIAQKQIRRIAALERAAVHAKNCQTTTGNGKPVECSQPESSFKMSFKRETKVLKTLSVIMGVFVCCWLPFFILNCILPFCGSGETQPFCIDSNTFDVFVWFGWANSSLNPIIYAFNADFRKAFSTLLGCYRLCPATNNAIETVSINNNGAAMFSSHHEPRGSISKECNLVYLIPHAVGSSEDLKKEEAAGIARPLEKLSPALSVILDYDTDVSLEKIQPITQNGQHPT
Summary of the method: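 Cells carrying a force-coupled, tetracycline-inducible human D1 receptor report calcium flux. Each well gets a 10 s baseline, compound with 180 s monitoring, then an EC80 dopamine stimulus with a second 180 s kinetic read.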
% is set by controls: 0 for no effect and ±100 for the full control effect.

| Compound | activity change, negative = inhibition |
| --- | --- |
| CCOc1ccccc1CNCc1c(C(=O)O)c(C)n(Cc2ccc(C)cc2)c1C | 0.5% |
| C#CCOCCOCCOCCNc1nc(N2CCN(C(=O)C(Cc3ccc(O)cc3)n3cc(C(N)CC(C)C)nn3)CC2)nc(N2CCN(C(=O)C(Cc3ccc(O)cc3)n3cc(C(N)C(C)CC)nn3)CC2)n1 (stereo not given) | -10.5% |
| O=C(CC(c1cccs1)N1Cc2ccccc2C1=O)Nc1ccc(F)cc1F (stereo not given) | 4.94% |
| [O-][n+]1c2c(nn1-c1ccc(Cl)c(Cl)c1)-c1nonc1CC2 | -35.4% (active) |
| CC(C)(C)C1CCc2c(sc(NC(=O)c3ccccc3F)c2C(=O)N2CCCCC2)C1 (stereo not given) | 4.22% |
| CCCCC(=O)OC1=CN(Cc2ccccc2)S(=O)(=O)c2ccccc21 | -18.6% |
| CC(=O)Nc1ccc(NC(=S)NC(=O)c2ccc([N+](=O)[O-])c(C)c2)cc1 | -2.38% |
| CCOC(=O)c1ccc(NNC(C)=O)c([N+](=O)[O-])c1 | -8.63% |
| Cc1ccc(C)c(NC(=O)Cn2ccn(-c3ccc(F)cc3)c(=O)c2=O)c1 | -20% |
| CCOC(=O)C1CCCN(C(=O)c2ccc(-n3ccc4ccccc43)s2)C1 (stereo not given) | -9.46% |
| Cc1ccc(S(=O)(=O)NCc2nc3ccccc3c(=O)n2N)cc1 | -32.4% (active) |
| COC(=O)[C@]1(C)N[C@H](c2ccc(-c3ccc(Cl)c(Cl)c3)cc2)[C@@H]2C(=O)N(C)C(=O)[C@@H]21 | -31.4% (active) |
| CSc1ccc(CCNC(=O)c2ccc3c(c2)nc2n3CCOC2)cc1 | 11.3% |
| O=C(CCC1CCCC1)N=C1SC2CS(=O)(=O)CC2N1Cc1ccccc1 (stereo not given) | -43% (active) |
| CCn1c(CNC(=O)c2ccc(OC)c(OC)c2)nnc1SCC(=O)Nc1ccccc1 | -0.592% |
| CCOc1ccc(CCNC(=O)CN(c2ccc(C)cc2)S(=O)(=O)N(C)C)cc1OCC | 6.83% |
| COc1ccc(-n2c(C)nc3c(cnn3-c3ccc(F)cc3)c2=O)cc1 | -26.8% |
| O=C(O)c1cc(S(=O)(=O)N(Cc2ccccc2)c2ccccc2)ccc1Cl | 11.6% |
| CCCCSc1ncnc2c1sc1nc(N3CCOCC3)c3c(c12)CCCC3 | 3.48% |
| O=c1c2ccccc2n(Cc2cccc(Cl)c2)c(=O)n1Cc1ccccc1 | -3.55% |
| CC(NC(=O)CCc1cn(Cc2ccccc2Cl)c2ccccc12)c1ccccc1 (stereo not given) | -6.68% |
| Cc1ccc(C)c(S(=O)(=O)N2CC(=O)Nc3ccccc32)c1 | -34.4% (active) |
| COc1cc(OC)cc(C(=O)NCCSCc2ccco2)c1 | 4.54% |
| CCOc1ccc(N(Cc2ccccc2)C(=O)c2nc(S(C)(=O)=O)ncc2Cl)cc1 | -4.67% |
| COc1cccc(C(=O)NCc2ccc3c(c2)CCN3C(=O)c2ccncc2)c1 | -7.86% |
